In PubChem BioAssay (Tox21):
“And” between values parts separate entries of the source, which are not always exact repeats. Equal entries are not always repeated. Results filed as inconclusive are left out. The source made the active and inactive calls. Unless noted, calls come from the whole dose curve; as a rule, active = well fitted curve in the direction sought with a large enough effect in the repeat runs; inconclusive = weak or mixed curves; inactive = no such curve, though single readings can be large; an effect the other way counts as inactive or inconclusive.

Tests used:
[1] = biological target: Acetylcholinesterase (Homo sapiens) (UniProt P22303); test: Acetylcholinesterase (AChE) small molecule antagonists: enzyme-based qHTS assay (AID 1347397; calls by dose curve; note: nearly all actives have a fitted effect of over 55% in size); settings: Potency: AChE enzyme activity inhibition
Outline: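 Colorimetric DTNB readout of acetylthiocholine hydrolysis, 10 min at room temperature, after 30 min room-temperature exposure of 50 mU/mL recombinant human enzyme to compound; DMSO vehicle control.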

[2] = biological target: Acetylcholinesterase (Homo sapiens) (UniProt P22303); test: Acetylcholinesterase (AChE) small molecule antagonists: fluorescence cell-based qHTS assay (AID 1347398; calls by dose curve; note: nearly all actives have a fitted effect of over 50% in size); settings: Potency: AChE activity
Outline: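 Cellular AChE activity read as thiocholine from acetylthiocholine hydrolysis, detected by Thiolite Green fluorescence at 490/520 nm after 40 min at room temperature. Compounds were pre-incubated 30 min at 37 C on adherent SH-SY5Y cells.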

[3] = biological target: Acetylcholinesterase (Homo sapiens) (UniProt P22303); test: Acetylcholinesterase (AChE) small molecule antagonists: enzyme-based qHTS assay with human liver microsomes (AID 1347399; calls by dose curve; note: nearly all actives have a fitted effect of over 60% in size); settings: Potency: qHTS inhibition
Outline: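 Recombinant human AChE (50 mU/mL in the enzyme mix) and human liver microsomes (0.25 mg/mL final) were preincubated with compound and NADPH (0.25 mg/mL final) for 30 min at 37 C. Acetylthiocholine/DTNB was then added; thiocholine was read colorimetrically after 10 min at room temperature.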

[4] = biological target: Cytochrome P450 2D6 (Homo sapiens) (UniProt P10635); test: Cytochrome P450 Family 2 Subfamily D Member 6 (CYP2D6) small molecule antagonists: luciferase reporter qHTS assay (AID 1671196); note: nearly all actives have a fitted effect of over 50% in size
Outline: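 Test chemicals meet CYP2D6 plus proluciferin substrate (10 min, RT); NADPH regenerating solution then drives turnover for 1 h. Detection reagent halts the reaction; luminescence measured after 20 min.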

[5] = biological target: Cytochrome P450 2C19 (Homo sapiens) (UniProt P33261); test: Cytochrome P450 Family 2 Subfamily C Member 19 (CYP2C19) small molecule antagonists: luciferase reporter qHTS assay (AID 1671197); note: nearly all actives have a fitted effect of over 65% in size
Outline: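 First, compounds are pinned into enzyme-substrate mix and held 10 min at room temperature. Second, NADPH regeneration solution is added and plates incubate 1 h at 37C. Third, detection reagent is added and luminescence read after 20 min.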

[6] = biological target: Cytochrome P450 2C9 (Homo sapiens) (UniProt P11712); test: Cytochrome P450 Family 2 Subfamily C Member 9 (CYP2C9) small molecule antagonists: luciferase reporter qHTS assay (AID 1671198); note: nearly all actives have a fitted effect of over 50% in size
Outline: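 Enzyme-substrate mix preincubated with compound 10 min at room temperature; reaction started with NADPH regeneration solution, 1 h 37C. Luminescent luciferin product read after 20 min detection reagent.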

[7] = biological target: Cytochrome P450 1A2 (Homo sapiens) (UniProt P05177); test: Cytochrome P450 Family 1 Subfamily A Member 2 (CYP1A2) small molecule antagonists: luciferase reporter qHTS assay (AID 1671199); note: nearly all actives have a fitted effect of over 50% in size
Outline: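 Steps: enzyme-substrate mix dispensed; test compounds and furafylline control pinned in; 10 min room temperature; NADPH regeneration solution added, 1 h; reaction stopped with luciferin detection reagent; luminescence read after 20 min.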

[8] = biological target: Voltage-gated inwardly rectifying potassium channel KCNH2 (Homo sapiens) (UniProt Q12809); test: Human Ether-a-go-go-Related Gene (hERG) channel small molecule antagonists: fluorescence cell-based qHTS assay (AID 1671200); note: nearly all actives have a fitted effect of over 50% in size
Outline: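 Kinetic two-minute fluorescence traces, sampled at 1 s, were collected following thallium stimulus of U2OS cells (1000 per well) that had been cultured overnight at 37 C and loaded with FluxOR II.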

[9] = biological target: Cytochrome P450 3A4 (Homo sapiens) (UniProt P08684); test: Cytochrome P450 Family 3 Subfamily A Member 4 (CYP3A4) small molecule antagonists: luciferase reporter qHTS assay (AID 1671201); note: nearly all actives have a fitted effect of over 50% in size
Outline: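 Proluciferin-to-luciferin conversion by CYP3A4, NADPH-regenerated, 1 h RT; luminescence read as RLU. Ketoconazole as control.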

Measured: Potency
Potency is the fitted concentration of half-maximal effect.

Sequence of Cytochrome P450 2C19 (Homo sapiens) (P33261 whole entry, looked up): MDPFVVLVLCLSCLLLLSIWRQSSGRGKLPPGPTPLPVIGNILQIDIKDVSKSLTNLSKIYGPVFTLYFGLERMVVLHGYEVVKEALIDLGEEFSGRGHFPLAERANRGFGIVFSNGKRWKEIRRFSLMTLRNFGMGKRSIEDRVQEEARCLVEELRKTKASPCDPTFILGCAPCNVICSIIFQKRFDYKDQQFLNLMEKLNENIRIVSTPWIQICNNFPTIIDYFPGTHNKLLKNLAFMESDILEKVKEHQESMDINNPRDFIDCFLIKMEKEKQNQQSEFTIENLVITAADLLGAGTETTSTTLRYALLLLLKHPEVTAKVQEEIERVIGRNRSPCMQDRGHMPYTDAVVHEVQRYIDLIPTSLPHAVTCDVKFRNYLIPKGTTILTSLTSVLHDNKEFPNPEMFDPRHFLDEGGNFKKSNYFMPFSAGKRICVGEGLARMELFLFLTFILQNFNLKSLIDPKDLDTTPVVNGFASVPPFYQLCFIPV
Sequence of Voltage-gated inwardly rectifying potassium channel KCNH2 (Homo sapiens) (Q12809 whole entry, looked up): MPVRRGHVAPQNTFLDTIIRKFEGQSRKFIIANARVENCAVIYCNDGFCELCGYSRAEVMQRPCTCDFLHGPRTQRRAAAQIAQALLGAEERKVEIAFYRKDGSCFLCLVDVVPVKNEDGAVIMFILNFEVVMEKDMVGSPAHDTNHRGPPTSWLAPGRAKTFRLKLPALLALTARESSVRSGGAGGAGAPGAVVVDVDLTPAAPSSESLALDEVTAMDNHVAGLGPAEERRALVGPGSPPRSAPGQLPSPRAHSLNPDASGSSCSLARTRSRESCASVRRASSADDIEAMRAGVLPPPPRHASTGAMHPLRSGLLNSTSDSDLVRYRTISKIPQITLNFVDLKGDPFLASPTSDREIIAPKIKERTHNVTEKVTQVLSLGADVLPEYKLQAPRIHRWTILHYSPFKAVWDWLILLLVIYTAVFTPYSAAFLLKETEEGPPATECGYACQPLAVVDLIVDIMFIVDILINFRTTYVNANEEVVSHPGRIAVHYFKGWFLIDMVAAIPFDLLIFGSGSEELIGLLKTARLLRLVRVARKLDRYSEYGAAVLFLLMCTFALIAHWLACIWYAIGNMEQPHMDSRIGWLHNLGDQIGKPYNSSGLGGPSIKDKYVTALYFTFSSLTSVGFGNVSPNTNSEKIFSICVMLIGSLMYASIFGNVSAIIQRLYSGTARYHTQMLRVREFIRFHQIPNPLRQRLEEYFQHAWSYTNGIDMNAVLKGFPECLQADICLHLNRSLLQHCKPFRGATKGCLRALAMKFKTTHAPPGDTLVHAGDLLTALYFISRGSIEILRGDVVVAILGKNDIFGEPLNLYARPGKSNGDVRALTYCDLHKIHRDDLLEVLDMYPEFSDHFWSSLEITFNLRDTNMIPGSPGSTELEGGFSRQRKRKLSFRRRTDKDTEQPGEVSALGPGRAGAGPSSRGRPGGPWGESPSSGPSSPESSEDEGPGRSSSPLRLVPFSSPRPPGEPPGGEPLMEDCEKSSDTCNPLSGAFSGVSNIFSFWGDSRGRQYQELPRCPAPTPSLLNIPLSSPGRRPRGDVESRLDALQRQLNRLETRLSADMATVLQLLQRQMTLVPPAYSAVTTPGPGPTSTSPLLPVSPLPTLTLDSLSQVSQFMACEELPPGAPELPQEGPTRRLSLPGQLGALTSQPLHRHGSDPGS
Sequence of Cytochrome P450 2D6 (Homo sapiens) (P10635 whole entry, looked up): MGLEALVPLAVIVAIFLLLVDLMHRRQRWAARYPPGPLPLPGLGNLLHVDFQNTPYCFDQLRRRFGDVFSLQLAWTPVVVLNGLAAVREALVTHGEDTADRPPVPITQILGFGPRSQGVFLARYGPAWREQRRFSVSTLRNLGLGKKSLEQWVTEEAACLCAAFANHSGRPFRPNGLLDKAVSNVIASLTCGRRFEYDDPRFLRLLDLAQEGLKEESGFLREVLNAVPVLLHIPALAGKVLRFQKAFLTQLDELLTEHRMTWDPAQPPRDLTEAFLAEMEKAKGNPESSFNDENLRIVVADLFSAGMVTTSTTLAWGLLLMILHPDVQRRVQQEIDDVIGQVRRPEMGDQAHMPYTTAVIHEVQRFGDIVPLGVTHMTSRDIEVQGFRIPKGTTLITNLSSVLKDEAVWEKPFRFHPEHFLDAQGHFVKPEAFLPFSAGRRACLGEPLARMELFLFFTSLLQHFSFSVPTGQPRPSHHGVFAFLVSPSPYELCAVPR
Sequence of Cytochrome P450 3A4 (Homo sapiens) (P08684 whole entry, looked up): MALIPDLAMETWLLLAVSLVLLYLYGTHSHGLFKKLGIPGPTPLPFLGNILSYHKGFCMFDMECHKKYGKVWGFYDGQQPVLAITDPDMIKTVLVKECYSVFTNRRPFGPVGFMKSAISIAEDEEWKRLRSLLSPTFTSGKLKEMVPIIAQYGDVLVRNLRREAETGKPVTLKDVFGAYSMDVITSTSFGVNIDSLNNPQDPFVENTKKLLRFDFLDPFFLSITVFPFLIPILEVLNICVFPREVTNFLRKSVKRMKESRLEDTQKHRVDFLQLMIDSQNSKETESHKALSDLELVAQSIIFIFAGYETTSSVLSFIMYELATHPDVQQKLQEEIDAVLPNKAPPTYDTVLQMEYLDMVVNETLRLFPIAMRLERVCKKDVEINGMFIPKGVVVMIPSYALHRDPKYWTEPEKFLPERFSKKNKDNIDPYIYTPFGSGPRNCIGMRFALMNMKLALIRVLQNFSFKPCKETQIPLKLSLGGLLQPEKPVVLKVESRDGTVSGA
Sequence of Acetylcholinesterase (Homo sapiens) (P22303 whole entry, looked up): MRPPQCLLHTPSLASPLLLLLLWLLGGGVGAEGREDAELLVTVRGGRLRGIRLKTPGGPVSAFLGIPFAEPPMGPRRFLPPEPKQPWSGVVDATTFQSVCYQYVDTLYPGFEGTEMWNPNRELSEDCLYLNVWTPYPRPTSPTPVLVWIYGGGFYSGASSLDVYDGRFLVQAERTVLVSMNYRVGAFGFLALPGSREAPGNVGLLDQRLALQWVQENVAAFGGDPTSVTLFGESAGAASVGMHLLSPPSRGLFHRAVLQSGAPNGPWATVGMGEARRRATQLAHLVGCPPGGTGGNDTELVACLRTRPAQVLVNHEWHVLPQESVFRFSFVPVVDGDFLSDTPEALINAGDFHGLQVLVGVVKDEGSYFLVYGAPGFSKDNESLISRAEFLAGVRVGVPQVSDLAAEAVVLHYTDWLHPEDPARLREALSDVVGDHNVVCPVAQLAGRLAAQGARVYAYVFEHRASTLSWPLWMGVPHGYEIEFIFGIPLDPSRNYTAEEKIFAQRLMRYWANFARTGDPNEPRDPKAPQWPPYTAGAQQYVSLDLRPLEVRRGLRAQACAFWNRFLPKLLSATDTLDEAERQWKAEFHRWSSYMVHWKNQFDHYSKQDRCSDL
Sequence of Cytochrome P450 2C9 (Homo sapiens) (P11712 whole entry, looked up): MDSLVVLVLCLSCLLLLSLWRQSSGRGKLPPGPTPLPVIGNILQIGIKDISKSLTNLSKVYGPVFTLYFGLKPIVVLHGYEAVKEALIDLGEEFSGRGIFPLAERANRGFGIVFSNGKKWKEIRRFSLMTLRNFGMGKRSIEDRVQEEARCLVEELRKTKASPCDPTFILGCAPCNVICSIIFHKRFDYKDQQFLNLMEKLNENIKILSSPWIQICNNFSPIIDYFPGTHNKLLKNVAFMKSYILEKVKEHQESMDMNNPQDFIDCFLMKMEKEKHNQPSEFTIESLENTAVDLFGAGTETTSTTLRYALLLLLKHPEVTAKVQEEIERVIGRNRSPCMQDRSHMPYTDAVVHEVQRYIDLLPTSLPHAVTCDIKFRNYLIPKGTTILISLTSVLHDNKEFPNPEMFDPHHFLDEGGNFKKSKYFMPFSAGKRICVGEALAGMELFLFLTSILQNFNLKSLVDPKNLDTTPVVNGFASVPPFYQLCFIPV
Sequence of Cytochrome P450 1A2 (Homo sapiens) (P05177 whole entry, looked up): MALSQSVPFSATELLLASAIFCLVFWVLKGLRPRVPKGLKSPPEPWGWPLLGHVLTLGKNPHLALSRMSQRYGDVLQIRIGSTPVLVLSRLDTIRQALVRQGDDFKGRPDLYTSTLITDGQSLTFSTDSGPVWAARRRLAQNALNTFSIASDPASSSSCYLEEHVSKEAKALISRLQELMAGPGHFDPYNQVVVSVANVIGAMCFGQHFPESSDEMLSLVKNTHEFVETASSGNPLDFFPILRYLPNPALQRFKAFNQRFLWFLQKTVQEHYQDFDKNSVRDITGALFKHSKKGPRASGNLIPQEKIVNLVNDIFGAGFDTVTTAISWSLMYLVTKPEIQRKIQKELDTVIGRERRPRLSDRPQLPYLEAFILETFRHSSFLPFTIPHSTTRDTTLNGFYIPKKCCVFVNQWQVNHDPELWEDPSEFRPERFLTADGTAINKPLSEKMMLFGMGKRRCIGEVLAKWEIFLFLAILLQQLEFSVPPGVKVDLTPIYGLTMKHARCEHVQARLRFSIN

ClC1=C(Cl)[C@]2(Cl)[C@@H]3[C@@H](Cl)[C@H](Cl)C[C@@H]3[C@@]1(Cl)C2(Cl)Cl
inactive: [1] | [2] | [3] | [4] | [5] | [6] | [7] | [8] | [9]

CCCCCCCCCCCCBr
inactive: [1] | [2] | [3] | [4] | [5] | [6] | [8] | [9]

CC(C)OC(=O)C(O)(c1ccc(Cl)cc1)c1ccc(Cl)cc1
inactive: [1] | [2] | [3] | [9]
active: [4] 31.7 µM | [5] 2 µM | [6] 8.94 µM | [8] 21.9 µM

[Cl][Sb]([Cl])[Cl]
inactive: [1] | [2] | [3] | [4] | [5] | [6] | [7] | [8] | [9]

O=C1C=CC(=O)c2ccccc21
inactive: [1] | [2] | [3]
active: [4] 15.9 µM | [5] 14.2 µM | [6] 11.2 µM | [7] 25.2 µM | [8] 21.9 µM | [9] 15.9 µM

CCCCCCCCCCBr
inactive: [1] | [2] | [3] | [4] | [5] | [6] | [8] | [9]

Cn1[nH]nnc1=S
active: [5] 56.4 µM | [6] 71 µM
inactive: [1] | [2] | [3] | [4] | [8] | [9]

CN(C)CCc1c[nH]c2ccc(O)cc12
inactive: [1] | [2] | [3] | [5] | [7] | [8] | [9]
active: [4] 17.4 µM | [6] 24.6 µM

Clc1ccc(C(c2ccccc2Cl)C(Cl)(Cl)Cl)cc1 (stereo not given)
active: [5] 637 nM and 234 nM | [6] 22.6 µM and 10.4 µM
inactive: [1] | [2] | [3] | [4] | [7] | [9]

CCCCCCCCCCCCCN1CC(C)OC(C)C1 (stereo not given)
inactive: [1] | [2] | [3] | [5] | [7] | [9]
active: [4] 22.4 µM | [8] 13.8 µM

ClC1=C(Cl)C2(Cl)C3C(Cl)C=CC3C1(Cl)C2(Cl)Cl (stereo not given)
inactive: [1] | [2] | [3] | [4]
active: [5] 8.98 µM and 20 µM | [6] 35.6 µM | [8] 21.9 µM | [9] 5.05 µM and 11.2 µM

C=CCOC(N)=O
inactive: [1] | [2] | [3] | [4] | [5] | [6] | [8] | [9]

Fc1ccc(Oc2ccnc3cc(Cl)cc(Cl)c23)cc1
inactive: [1] | [2] | [3]
active: [4] 35.6 µM | [5] 20 µM | [6] 31.7 µM | [7] 0.71 µM | [8] 24.5 µM | [9] 63.3 µM

CC(C)[C@H](C(=O)O[C@H](C#N)c1cccc(Oc2ccccc2)c1)c1ccc(Cl)cc1
active: [5] 7.96 µM | [6] 5.63 µM
inactive: [1] | [2] | [3] | [4] | [8] | [9]

Cc1cc(Cl)ccc1O[C@H](C)C(=O)O
inactive: [1] | [2] | [3] | [4] | [5] | [6] | [7] | [8] | [9]

CC(C)OS(C)(=O)=O
inactive: [1] | [2] | [3] | [5] | [6] | [8] | [9]
active: [4] 40.2 µM | [7] 40.2 µM

CC(C)(COCC1CO1)COCC1CO1 (stereo not given)
active: [5] 79.6 µM
inactive: [1] | [2] | [3] | [4] | [6] | [7] | [8] | [9]

C1CCC2CCCCC2C1 (stereo not given)
inactive: [1] | [2] | [3] | [4] | [5] | [6] | [7] | [8] | [9]

C[C@@H]1O[C@@H](O[C@H]2C[C@@H](O)[C@]3(CO)[C@H]4[C@H](O)C[C@]5(C)[C@@H](C6=CC(=O)OC6)CC[C@]5(O)[C@@H]4CC[C@]3(O)C2)[C@H](O)[C@H](O)[C@H]1O
inactive: [1] | [2] | [3] | [4] | [5] | [6] | [8] | [9]

Cc1c(Cl)c(=O)oc2cc(OP(=O)(OCCCl)OCCCl)ccc12
inactive: [9]
active: [1] 0.246 µM | [2] 0.275 µM | [3] 3.09 µM | [4] 3.47 µM | [5] 2.19 µM | [6] 3.89 µM

CC1(C)C(/C=C(\Cl)C(F)(F)F)C1C(=O)OC(C#N)c1cccc(Oc2ccccc2)c1 (stereo not given)
inactive: [1] | [2] | [3] | [4] | [8] | [9]
active: [5] 8.09 µM | [6] 8.09 µM

N#Cc1ccccc1N
active: [4] 25.2 µM
inactive: [1] | [2] | [3] | [5] | [6] | [7] | [8] | [9]
